This note sets out measurements from PubChem BioAssay (EPA / NIEHS).

Inconclusive results are not listed. Calls of active or inactive are those of the source. The calls were made as follows, unless noted: active = hit-call score of the fitted dose curve at least 0.9, where 1 is the maximum; inactive = score below 0.9.

Experiment [1] is described as follows: ATG_NFI_CIS: Attagene CIS-FACTORIAL HepG2 Assay for human Nuclear Factor I (NFI) (AID 2282989). The note with it: HepG2 cis-regulatory reporter, NFI response element transcription; actives raise or lower the signal. The procedure, abridged:
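Multiplexed cis-reporter system in human HepG2 cells reports native TF activity as reporter mRNA induction 24 h post-dose. Fragments labelled with 6-FAM, HpaI-digested and resolved by capillary electrophoresis; activity fitted both directions versus DMSO.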

Experiment [2] concerns the target Myc proto-oncogene protein (Homo sapiens) (UniProt P01106). Description: ATG_Myc_CIS: Attagene CIS-FACTORIAL HepG2 Assay for human Myelocytomatosis (Myc) Proto-Oncogene Transcription Factor (AID 2282990). The note with it: HepG2, Attagene cis-reporter transcription factor activity; actives raise or lower the signal. The procedure, abridged: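 Fluorescence intensity of reporter-specific cDNA fragments, separated by capillary electrophoresis, gives the signal. Transfected HepG2 cells carrying cis-promoter reporter constructs are incubated with compound for 24 h; DMSO serves as baseline.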

Experiment [3] can be described thus: ATG_NF_kB_CIS: Attagene CIS-FACTORIAL HepG2 Assay for human Nuclear Factor Kappa B (NF-kB) (AID 2282991). The note with it: HepG2 Attagene cis-factorial NF-kB reporter mRNA; actives raise or lower the signal. The procedure, abridged:
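HepG2 cells transiently transfected with multiplexed cis-element reporter units measuring endogenous transcription factor activity; reporter mRNA read 24 h after dosing by RT-PCR, fluorescent labelling, HpaI digestion and capillary electrophoresis. Bidirectional fit against DMSO baseline.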

Experiment [4] in a line: ATG_NRF2_ARE_CIS: Attagene CIS-FACTORIAL HepG2 Assay for human Nuclear Factor Erythroid 2 Related Factor 2 (NFR2) response to Antioxidant Response Elements (ARE) (AID 2282992). The note with it: HepG2 Attagene ARE/NRF2 reporter, transcription factor activity; actives raise or lower the signal. Put shortly:
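Endogenous transcription factor activity read out as reporter transcript levels (RT-PCR plus capillary electrophoresis, fluorescence) in transiently transfected HepG2 cells. Measured at 24 h after dosing; gain or loss of signal fitted versus DMSO.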

A short description of experiment [5]: ATG_Oct_MLP_CIS: Attagene CIS-FACTORIAL HepG2 Assay for human Octamer-Binding Transcription Factor (Oct) (AID 2282993). To be noted: HepG2 Attagene cis-factorial Oct reporter, mRNA; actives raise or lower the signal. The procedure, abridged:
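After 24 h compound exposure, transfected HepG2 cells were lysed for total RNA; reporter-specific cDNA was PCR-amplified, fluorescently labelled and sized by capillary electrophoresis. Bidirectional curve fitting used DMSO as baseline.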

The target of experiment [6] is Cellular tumor antigen p53 (Homo sapiens) (UniProt P04637). Description: ATG_p53_CIS: Attagene CIS-FACTORIAL HepG2 Assay for human p53 Transcription Factor (AID 2282994). The note with it: HepG2 p53 cis-element reporter, Attagene mRNA; actives raise or lower the signal. Put shortly: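 Endogenous p53 activity read in transiently transfected HepG2 from a cis-element-driven reporter transcript after 24 h exposure. RNA reverse-transcribed, PCR-amplified, fluorescently labelled and sized by capillary electrophoresis; gain or loss fitted against DMSO baseline.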

Experiment [7] has as its target human Peroxisome Proliferator-activated Receptor delta (PPARd), PPARD (gene 5467) (UniProt Q03181). Description: ATG_PPARd_TRANS: Attagene TRANS-FACTORIAL HepG2 Assay for human Peroxisome Proliferator-activated Receptor delta (PPARd) (AID 2283002; active = hit-call score of the fitted dose curve at least 0.9, where 1 is the maximum). The procedure, abridged:
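Fluorescence from capillary electrophoresis of labelled RT-PCR reporter fragments gives the signal; DMSO sets baseline. Cells: HepG2 transiently carrying GAL4-UAS reporter units plus chimeric nuclear receptor-Gal4 proteins, exposed to chemicals for 24 h.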

In experiment [8] the target is Peroxisome proliferator-activated receptor gamma (Homo sapiens) (UniProt P37231). Description: ATG_PPARg_TRANS: Attagene TRANS-FACTORIAL HepG2 Assay for human Peroxisome Proliferator-activated Receptor-gamma (PPARg) (AID 2283007; active = hit-call score of the fitted dose curve at least 0.9, where 1 is the maximum). The procedure, abridged:
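HepG2 cells transiently transfected with multiplexed GAL4-UAS reporter units and exogenous chimeric NR-Gal4 proteins; reporter mRNA quantified after 24 h compound exposure by RT-PCR, fluorescent labelling, HpaI digestion and capillary electrophoresis; gain-of-signal fitted versus DMSO baseline.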

In experiment [9] the target is Nuclear receptor subfamily 1 group I member 2 (Homo sapiens) (UniProt O75469). Put plainly: ATG_PXR_TRANS: Attagene TRANS-FACTORIAL HepG2 Assay for human Pregnane X Receptor (PXR) (AID 2283008; active = hit-call score of the fitted dose curve at least 0.9, where 1 is the maximum). The procedure, abridged:
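Transactivation by exogenous PXR–GAL4 fusion measured as reporter transcript induction after 24 h compound treatment of transfected human HepG2 cells. Read-out via RT-PCR and capillary electrophoresis of labelled fragments, fitted upward relative to DMSO.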

A short description of experiment [10]: BSK_3C_TissueFactor: BioMAP Diversity Plus: 3C Assay for Tissue Factor Biomarker Activity (AID 2282997). The note with it: BioMAP 3C HUVEC, tissue factor biomarker readout; actives raise or lower the signal. The procedure, abridged:
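Readout: Tissue Factor ELISA. Cells: human primary umbilical vein endothelium. Time: 24 h after dosing. Analysis: bidirectional fit, DMSO baseline.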

A short description of experiment [11]: BSK_3C_uPAR: BioMAP Diversity Plus: 3C Assay for Urokinase-type plasminogen activator receptor (uPAR) Biomarker Activity (AID 2282998). To be noted: BioMAP 3C HUVEC, uPAR biomarker ELISA; actives raise or lower the signal. The procedure, abridged: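 Values derive from bidirectional curve fitting relative to DMSO, which served as baseline of activity. uPAR was measured by ELISA in human umbilical vein endothelial primary cultures 24 h after compound addition.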

Experiment [12] in a line: BSK_3C_VCAM1: BioMAP Diversity Plus: 3C Assay for Vascular cell adhesion molecule 1 (VCAM1) Biomarker Activity (AID 2282999). The note with it: BioMAP 3C HUVEC, VCAM1 ELISA, cytokine-stimulated; actives raise or lower the signal. The procedure, abridged:
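HUVEC primary cells, 24 h compound exposure; VCAM-1 by ELISA; gain/loss of signal fitted bidirectionally vs DMSO baseline.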

The nature of experiment [13]: BSK_4H_Eotaxin3: BioMAP Diversity Plus: 4H Assay for Eotaxin 3 Biomarker Activity (AID 2283000).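 Also: CCL26 protein level quantified by ELISA in parallel with SRB cytotoxicity check.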 To be noted: primary human endothelial cells (HUVEC); actives raise or lower the signal. The procedure, abridged:
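HUVEC, 24 h post-dose, ELISA for Eotaxin-3/CCL26. Gain or loss of signal fitted bidirectionally vs DMSO baseline.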

For experiment [14], the target named is human Peroxisome Proliferator-activated Receptor alpha (PPARa), PPARA (gene 5465) (UniProt Q07869). Description: ATG_PPARa_TRANS: Attagene TRANS-FACTORIAL HepG2 Assay for human Peroxisome Proliferator-activated Receptor alpha (PPARa) (AID 2283001; active = hit-call score of the fitted dose curve at least 0.9, where 1 is the maximum). The procedure, abridged:
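HepG2, transient MRTU transfection, 24 h treatment. RT-PCR → FAM labelling → capillary electrophoresis. Fit vs DMSO, positive direction.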

Read-out in experiment [15]: Intercellular Adhesion Molecule 1 (ICAM1), ICAM1 (gene 3383)
Description: BSK_3C_ICAM1: BioMAP Diversity Plus: 3C Assay for Intercellular Adhesion Molecule 1 (ICAM1) Biomarker Activity (AID 2283003). The note with it: primary human endothelial cells (HUVEC); actives raise or lower the signal. Put shortly:
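ELISA readout of ICAM1 in human umbilical vein endothelial cells in the 3C system, taken 24 h post-dose. Gain or loss of signal versus DMSO was fitted in both directions, with SRB total-protein staining run in parallel.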

For experiment [16], the target named is human Retinoic Acid Receptor beta (RARb), RARB (gene 5915) (UniProt P10826). Description: ATG_RARb_TRANS: Attagene TRANS-FACTORIAL HepG2 Assay for human Retinoic Acid Receptor beta (AID 2283004; active = hit-call score of the fitted dose curve at least 0.9, where 1 is the maximum). The procedure, abridged:
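HepG2 cells transiently transfected with multiplexed GAL4-UAS reporter units expressing chimeric NR–Gal4 fusions; 24 h compound exposure. Reporter mRNA quantified by RT-PCR, 6-FAM labelling, HpaI digestion and capillary electrophoresis; gain-of-signal fitted against DMSO baseline.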

A short description of experiment [17]: BSK_3C_Proliferation: Cell Proliferation Assessment in the BioMAP Diversity Plus: 3C Assay (AID 2283006). The note with it: primary human endothelial cells (HUVEC). Put shortly:
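Proliferation as total protein: sulforhodamine B (0.1%) stain of TCA-fixed subconfluent human umbilical vein endothelial cells, absorbance 560 nm, 48 h after dosing. Activity fitted in both directions against DMSO baseline.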

For experiment [18], the target named is human Retinoic Acid Receptor gamma (RARg), RARG (gene 5916) (UniProt P13631). Put plainly: ATG_RARg_TRANS: Attagene TRANS-FACTORIAL HepG2 Assay for human Retinoic Acid Receptor gamma (RARg) (AID 2283009; active = hit-call score of the fitted dose curve at least 0.9, where 1 is the maximum). Put shortly: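 Transactivation of exogenous RARg-Gal4 fusion measured as reporter transcript induction after 24 h in transfected HepG2 cells. RNA reverse-transcribed, amplified, fluorescently labeled and resolved by capillary electrophoresis; increase relative to DMSO.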

In experiment [19] the target is human RAR-related Orphan Receptor beta (RORb), RORB (gene 6096) (UniProt Q92753). Description: ATG_RORb_TRANS: Attagene TRANS-FACTORIAL HepG2 Assay for human RAR-related Orphan Receptor beta (RORb) (AID 2283010; active = hit-call score of the fitted dose curve at least 0.9, where 1 is the maximum). Put shortly: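 Read-out is reporter mRNA induction, quantified by RT-PCR with fluorescent capillary electrophoresis, 24 h post-dose in transiently transfected HepG2 expressing exogenous NR-Gal4 chimera. Activity fitted upward versus DMSO.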

Experiment [20] deals with Retinoic acid receptor alpha (Homo sapiens) (UniProt P10276). Description: ATG_RARa_TRANS: Attagene TRANS-FACTORIAL HepG2 Assay for human Retinoic Acid Receptor alpha (RARa) (AID 2283005; active = hit-call score of the fitted dose curve at least 0.9, where 1 is the maximum). Put shortly: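 HepG2 transiently transfected with multiplex GAL4-UAS reporter units including a human RARa–GAL4 chimera; 24 h compound exposure. Reporter mRNA quantified by RT-PCR, 6-FAM labeling and capillary electrophoresis; gain of signal versus DMSO.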
Sequence of Retinoic acid receptor alpha (Homo sapiens) (P10276 whole entry, looked up, the tested form may be a part): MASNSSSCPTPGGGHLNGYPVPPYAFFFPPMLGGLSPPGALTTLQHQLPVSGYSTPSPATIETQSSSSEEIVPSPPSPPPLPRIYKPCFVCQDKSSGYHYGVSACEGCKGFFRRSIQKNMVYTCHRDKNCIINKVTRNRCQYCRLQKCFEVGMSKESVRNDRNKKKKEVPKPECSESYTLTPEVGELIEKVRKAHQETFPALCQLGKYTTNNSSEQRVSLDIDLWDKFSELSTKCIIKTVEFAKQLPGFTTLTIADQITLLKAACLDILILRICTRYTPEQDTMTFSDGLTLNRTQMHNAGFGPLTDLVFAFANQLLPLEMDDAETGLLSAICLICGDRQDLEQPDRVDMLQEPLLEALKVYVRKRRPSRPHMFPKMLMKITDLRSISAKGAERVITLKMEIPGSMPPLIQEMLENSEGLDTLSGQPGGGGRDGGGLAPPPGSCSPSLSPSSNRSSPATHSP

Sequence of Peroxisome proliferator-activated receptor gamma (Homo sapiens) (P37231 whole entry, looked up, the tested form may be a part): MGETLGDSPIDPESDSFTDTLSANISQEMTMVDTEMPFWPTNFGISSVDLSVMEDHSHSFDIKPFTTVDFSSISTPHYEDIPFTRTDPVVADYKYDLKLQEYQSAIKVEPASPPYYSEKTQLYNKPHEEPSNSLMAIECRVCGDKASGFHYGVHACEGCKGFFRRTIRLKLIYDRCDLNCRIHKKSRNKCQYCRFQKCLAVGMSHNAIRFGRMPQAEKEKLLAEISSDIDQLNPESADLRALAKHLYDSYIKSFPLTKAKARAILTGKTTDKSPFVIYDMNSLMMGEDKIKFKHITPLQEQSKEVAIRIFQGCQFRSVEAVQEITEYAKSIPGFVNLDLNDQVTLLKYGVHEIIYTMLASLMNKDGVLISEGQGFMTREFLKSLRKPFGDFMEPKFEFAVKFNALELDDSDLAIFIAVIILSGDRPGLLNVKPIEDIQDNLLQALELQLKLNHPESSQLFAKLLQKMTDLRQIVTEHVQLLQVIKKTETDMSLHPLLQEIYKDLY
Sequence of human Peroxisome Proliferator-activated Receptor alpha (PPARa), PPARA (gene 5465) (Q07869 whole entry, looked up): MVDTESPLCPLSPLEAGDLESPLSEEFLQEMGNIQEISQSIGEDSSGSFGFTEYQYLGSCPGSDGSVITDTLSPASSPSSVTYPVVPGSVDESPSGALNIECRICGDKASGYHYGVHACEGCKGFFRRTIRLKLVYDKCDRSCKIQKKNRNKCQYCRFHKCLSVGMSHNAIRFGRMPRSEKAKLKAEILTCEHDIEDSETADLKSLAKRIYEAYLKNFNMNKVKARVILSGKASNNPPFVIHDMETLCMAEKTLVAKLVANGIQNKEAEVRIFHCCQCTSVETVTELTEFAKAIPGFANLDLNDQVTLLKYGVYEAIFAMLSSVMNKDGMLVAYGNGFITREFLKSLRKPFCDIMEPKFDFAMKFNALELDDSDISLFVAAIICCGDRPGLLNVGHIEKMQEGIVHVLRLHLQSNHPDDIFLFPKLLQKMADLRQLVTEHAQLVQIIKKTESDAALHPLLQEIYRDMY
Sequence of Cellular tumor antigen p53 (Homo sapiens) (P04637 whole entry, looked up): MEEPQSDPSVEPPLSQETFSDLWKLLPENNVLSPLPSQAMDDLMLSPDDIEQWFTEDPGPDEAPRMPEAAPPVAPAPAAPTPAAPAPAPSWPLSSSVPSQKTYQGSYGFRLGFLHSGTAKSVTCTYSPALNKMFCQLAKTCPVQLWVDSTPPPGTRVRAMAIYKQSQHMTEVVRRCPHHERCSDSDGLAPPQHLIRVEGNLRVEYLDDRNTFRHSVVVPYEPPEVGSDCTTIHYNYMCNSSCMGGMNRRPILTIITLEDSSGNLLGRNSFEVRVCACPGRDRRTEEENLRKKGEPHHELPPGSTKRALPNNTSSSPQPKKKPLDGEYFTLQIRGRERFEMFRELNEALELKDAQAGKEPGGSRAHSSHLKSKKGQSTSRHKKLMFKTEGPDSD
Sequence of Nuclear receptor subfamily 1 group I member 2 (Homo sapiens) (O75469 whole entry, looked up, the tested form may be a part): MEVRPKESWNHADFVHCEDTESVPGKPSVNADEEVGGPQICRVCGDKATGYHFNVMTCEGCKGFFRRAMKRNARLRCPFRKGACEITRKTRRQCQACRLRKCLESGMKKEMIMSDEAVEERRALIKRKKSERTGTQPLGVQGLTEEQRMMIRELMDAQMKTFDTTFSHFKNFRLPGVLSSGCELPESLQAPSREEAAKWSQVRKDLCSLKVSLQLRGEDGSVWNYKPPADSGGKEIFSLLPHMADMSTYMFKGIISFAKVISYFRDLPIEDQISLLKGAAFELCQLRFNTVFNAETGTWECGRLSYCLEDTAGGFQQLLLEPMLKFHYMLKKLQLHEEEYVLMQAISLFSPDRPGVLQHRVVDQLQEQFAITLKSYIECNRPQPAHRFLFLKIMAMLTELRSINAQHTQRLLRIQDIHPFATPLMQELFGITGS
Sequence of human Peroxisome Proliferator-activated Receptor delta (PPARd), PPARD (gene 5467) (Q03181 whole entry, looked up, the tested form may be a part): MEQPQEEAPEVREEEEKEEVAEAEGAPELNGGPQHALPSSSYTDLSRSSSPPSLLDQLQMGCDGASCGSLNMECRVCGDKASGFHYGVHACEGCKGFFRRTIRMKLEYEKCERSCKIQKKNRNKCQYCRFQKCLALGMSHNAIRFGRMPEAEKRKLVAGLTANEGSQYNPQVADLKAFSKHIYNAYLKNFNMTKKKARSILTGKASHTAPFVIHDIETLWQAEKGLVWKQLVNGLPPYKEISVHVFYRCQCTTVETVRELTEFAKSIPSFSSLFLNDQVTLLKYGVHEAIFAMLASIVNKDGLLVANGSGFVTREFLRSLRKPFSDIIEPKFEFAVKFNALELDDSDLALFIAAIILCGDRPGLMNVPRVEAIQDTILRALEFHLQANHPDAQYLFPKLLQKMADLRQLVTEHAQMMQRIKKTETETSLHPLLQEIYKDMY
Sequence of Myc proto-oncogene protein (Homo sapiens) (P01106 whole entry, looked up, the tested form may be a part): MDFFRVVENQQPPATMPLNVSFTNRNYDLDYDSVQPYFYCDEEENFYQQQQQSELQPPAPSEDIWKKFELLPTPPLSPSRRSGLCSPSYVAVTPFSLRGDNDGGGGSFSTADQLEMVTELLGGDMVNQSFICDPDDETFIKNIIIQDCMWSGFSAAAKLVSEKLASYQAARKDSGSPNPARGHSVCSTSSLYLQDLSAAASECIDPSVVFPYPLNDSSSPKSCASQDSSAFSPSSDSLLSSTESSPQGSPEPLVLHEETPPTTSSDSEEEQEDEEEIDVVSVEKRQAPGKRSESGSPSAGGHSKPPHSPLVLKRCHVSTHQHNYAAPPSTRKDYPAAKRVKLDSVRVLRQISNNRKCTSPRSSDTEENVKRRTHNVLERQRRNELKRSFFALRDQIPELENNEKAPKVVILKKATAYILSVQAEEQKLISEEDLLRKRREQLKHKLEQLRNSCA
Sequence of human Retinoic Acid Receptor gamma (RARg), RARG (gene 5916) (P13631 whole entry, looked up, the tested form may be a part): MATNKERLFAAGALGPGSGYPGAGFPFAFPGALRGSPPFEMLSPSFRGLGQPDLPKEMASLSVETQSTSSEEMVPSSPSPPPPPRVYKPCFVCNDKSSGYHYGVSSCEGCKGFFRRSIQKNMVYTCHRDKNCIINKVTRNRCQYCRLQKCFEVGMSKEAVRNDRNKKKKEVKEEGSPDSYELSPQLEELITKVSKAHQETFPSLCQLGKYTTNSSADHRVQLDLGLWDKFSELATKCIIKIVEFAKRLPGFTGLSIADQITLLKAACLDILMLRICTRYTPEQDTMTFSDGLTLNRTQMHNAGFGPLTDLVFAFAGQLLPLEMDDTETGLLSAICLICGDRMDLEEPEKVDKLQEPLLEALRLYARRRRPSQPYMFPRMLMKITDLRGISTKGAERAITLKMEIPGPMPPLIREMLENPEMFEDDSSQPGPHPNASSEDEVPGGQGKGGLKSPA
Sequence of human RAR-related Orphan Receptor beta (RORb), RORB (gene 6096) (Q92753 whole entry, looked up, the tested form may be a part): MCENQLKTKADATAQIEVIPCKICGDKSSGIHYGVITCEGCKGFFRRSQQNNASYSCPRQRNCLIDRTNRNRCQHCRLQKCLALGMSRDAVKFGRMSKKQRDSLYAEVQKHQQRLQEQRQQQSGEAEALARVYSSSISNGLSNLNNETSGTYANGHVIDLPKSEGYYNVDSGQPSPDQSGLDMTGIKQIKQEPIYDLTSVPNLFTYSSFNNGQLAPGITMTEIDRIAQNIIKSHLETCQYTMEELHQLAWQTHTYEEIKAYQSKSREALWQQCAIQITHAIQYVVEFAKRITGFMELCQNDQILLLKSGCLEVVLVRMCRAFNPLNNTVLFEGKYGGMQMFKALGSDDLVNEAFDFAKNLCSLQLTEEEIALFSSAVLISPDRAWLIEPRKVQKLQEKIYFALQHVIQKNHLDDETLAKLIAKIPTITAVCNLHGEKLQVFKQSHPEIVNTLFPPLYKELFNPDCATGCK
Sequence of human Retinoic Acid Receptor beta (RARb), RARB (gene 5915) (P10826 whole entry, looked up, the tested form may be a part): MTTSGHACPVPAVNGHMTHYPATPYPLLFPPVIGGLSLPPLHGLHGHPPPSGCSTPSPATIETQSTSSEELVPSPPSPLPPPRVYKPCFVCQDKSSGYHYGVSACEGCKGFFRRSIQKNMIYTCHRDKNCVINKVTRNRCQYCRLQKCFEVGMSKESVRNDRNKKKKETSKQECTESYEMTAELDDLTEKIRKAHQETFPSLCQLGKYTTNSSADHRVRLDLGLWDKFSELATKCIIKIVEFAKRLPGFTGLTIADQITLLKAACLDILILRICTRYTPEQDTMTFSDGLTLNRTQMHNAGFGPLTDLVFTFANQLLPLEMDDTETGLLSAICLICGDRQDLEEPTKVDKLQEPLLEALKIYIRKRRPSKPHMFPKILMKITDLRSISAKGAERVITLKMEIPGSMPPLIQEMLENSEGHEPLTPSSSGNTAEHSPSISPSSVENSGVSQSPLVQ

On to `CC(=O)C(F)(F)C(F)(F)F`, for which the result in experiment [1], in [2], in [3], in experiment [4], in experiment [5] and in [6] was inactive. Further, the outcome in experiment [7], in experiment [8] and in [9] was inactive.

Regarding `Cc1cc(C)cc(C)c1`, the compound was called inactive in experiment [1], in [2], in experiment [3], in [4], in experiment [5] and in experiment [10]. For the same compound, the result in [11], in [12], in [13], in experiment [14], in [15] and in experiment [16] was inactive. The result in [17], in experiment [18] and in experiment [19] was inactive.

`O=c1[nH]c2ccccc2n1C1CCN(CCCC(c2ccc(F)cc2)c2ccc(F)cc2)CC1`: the result in experiment [1], in experiment [2], in experiment [3], in [5], in experiment [6] and in [9] was inactive. Also, the AC50 (in general, the midpoint of the concentration-response curve, whichever way the signal moves) in [4] was 3.15 µM (active).

Regarding `O=C(NC(=O)c1c(F)cccc1F)Nc1cc(Cl)c(Oc2ncc(C(F)(F)F)cc2Cl)c(Cl)c1`, the compound was classed as inactive in experiment [1], in experiment [2], in [3], in [5], in [6] and in experiment [7]. Moreover, the result in [8] and in experiment [9] was inactive. The AC50 in experiment [4] is 31.9 µM (active).

As for `CC1(C)COP(Oc2ccccc2)OC1`, the compound was called inactive in [1], in [2], in experiment [3], in [4], in experiment [5] and in experiment [14]. Also, the call in experiment [7] and in experiment [18] was inactive.

Take `CCCCC(CC)COC(=O)Cl` (configuration not stated): the result in experiment [1], in experiment [2], in experiment [3], in experiment [4], in experiment [5] and in experiment [16] was inactive. The compound was called inactive in experiment [20], in [8] and in experiment [18].

`O=C=Nc1ccc(Cl)cc1`: the outcome in experiment [1], in experiment [3], in experiment [4], in experiment [5], in [6] and in experiment [8] was inactive. In addition, the compound was called inactive in experiment [9]. For the same compound, in experiment [2], the AC50 was 149 µM (active).

As to `CN(C)CCN(C)C`, the call in [1], in experiment [2], in experiment [3], in [4], in experiment [5] and in [14] was inactive. For the same compound, the compound was classed as inactive in experiment [7], in experiment [20], in experiment [9] and in experiment [19].

For the compound `Clc1cccc(Cl)c1Cl`, the compound was called inactive in [1], in experiment [2], in experiment [3], in [4], in experiment [5] and in [10]. Moreover, the result in experiment [11], in [12], in [13], in experiment [14], in [7] and in experiment [15] was inactive. For the same compound, the outcome in experiment [17] and in experiment [18] was inactive.

On to `CC(O)(CS(=O)(=O)c1ccc(F)cc1)C(=O)Nc1ccc(C#N)c(C(F)(F)F)c1` (configuration not stated), for which the result in experiment [1], in experiment [2], in [3], in experiment [6], in experiment [9] and in experiment [18] was inactive. In addition, the AC50 in [4] was 94.5 µM (active); in experiment [5], 58 µM (active).
